The source of these data is PubChem BioAssay (NCI).

The panel holds about 83,000 compounds, 20% with a hit somewhere; the sample as a whole holds those more often.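 Negative percent growth values reflect cell death: -40 means 40% of the cells present at the start died, and -100 means all died.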 Unmarked numbers belong to inactive results. Active and inactive are the calls of the source. Rule for the calls: active = growth percent below 10; inactive = the rest.

Test systems include SK-MEL-2 melanoma; EKVX NSCLC; SN12C renal; UO-31 renal; TK-10 renal; ACHN renal; CAKI-1 renal; A498 renal; MOLT-4 leukemia; SR leukemia; RPMI-8226 leukemia; OVCAR-8 ovarian; OVCAR-5 ovarian; OVCAR-4 ovarian; SK-OV-3 ovarian; IGROV1 ovarian; OVCAR-3 ovarian; HS 578T breast; NCI/ADR-RES ovarian; CCRF-CEM leukemia.
Holding throughout (test): NCI-60 one-dose screen, 48 h (100 = growth as untreated, 0 = no growth, -100 = all killed)
Conditions in all cases: 10 µM unless noted

Take `N=C1C(c2nc(-c3ccc(Br)cc3)cs2)=C(O)CN1CC1CCCO1` (centres undefined): the growth is 89.8% in the test with SK-MEL-2 melanoma; 98.7% in the test on EKVX NSCLC; 111% in the test on SN12C renal; 20.8% in the test on UO-31 renal; 135% with TK-10 renal; 88% with ACHN renal. Moreover, the growth in the test with CAKI-1 renal is 90.4%; with A498 renal it was 96.4%; with MOLT-4 leukemia, 70.3%; with SR leukemia, 38.9%; with RPMI-8226 leukemia, 48.5%; with OVCAR-8 ovarian it was 52.7%. For the same molecule, the growth in the test on OVCAR-5 ovarian is 89.2%; in the test with OVCAR-4 ovarian, 75%; in the test on SK-OV-3 ovarian, 113%; with IGROV1 ovarian it was 46.2%; with OVCAR-3 ovarian, 105%; in the test with HS 578T breast, 89%. Moreover, the growth in the test on NCI/ADR-RES ovarian was 76.3%.
Regarding `O=C1CC(N2C(=O)/C(=C/C(Cl)=C\c3ccc([N+](=O)[O-])cc3)SC2=S)C(=O)N1c1ccc(O)cc1` (centres undefined), the growth in the test on SK-MEL-2 melanoma is -9.67% (active); with EKVX NSCLC, -2.89% (active); in the test on SN12C renal, -8.4% (active); in the test with UO-31 renal it was -75.2% (active); in the test with TK-10 renal, -1.39% (active); with ACHN renal it was -71.4% (active). The growth was 7.93% (active) in the test with CAKI-1 renal; -26.8% (active) with A498 renal; 2.92% (active) in the test with MOLT-4 leukemia; -13.4% (active) in the test with SR leukemia; -15.1% (active) in the test with RPMI-8226 leukemia; 11.6% with OVCAR-8 ovarian. In addition, the growth is -56.5% (active) in the test on OVCAR-5 ovarian; 14.1% with OVCAR-4 ovarian; 33.5% in the test with SK-OV-3 ovarian; -45.8% (active) in the test with IGROV1 ovarian; -16.4% (active) in the test with OVCAR-3 ovarian; 15.5% in the test on HS 578T breast. Further, the growth with NCI/ADR-RES ovarian is 3.58% (active).
`NNC(=O)c1nc(N)n(-c2ccc(S(N)(=O)=O)cc2)n1`: the growth in the test with SK-MEL-2 melanoma was 107%; in the test on EKVX NSCLC it was 98.2%; in the test on SN12C renal, 97.6%; in the test on UO-31 renal it was 76.2%; in the test with TK-10 renal, 104%; in the test with ACHN renal, 100%. Also, the growth in the test with CAKI-1 renal is 88%; in the test with A498 renal it was 103%; in the test with MOLT-4 leukemia, 105%; in the test with SR leukemia it was 88.5%; with RPMI-8226 leukemia, 91.4%; in the test with OVCAR-8 ovarian, 96.2%. The growth in the test on OVCAR-5 ovarian is 101%; with OVCAR-4 ovarian, 100%; in the test on SK-OV-3 ovarian it was 94.7%; in the test with IGROV1 ovarian it was 103%; with OVCAR-3 ovarian, 89.2%; with HS 578T breast it was 94.5%. For the same molecule, in the test with NCI/ADR-RES ovarian, the growth was 100%.
Regarding `CNC(=O)NCC1OC(n2cnc3c(NC(=O)Nc4ccccc4)ncnc32)C(O[Si](C)(C)C(C)(C)C)C1CC(=O)N(C)OC` (centres undefined), the growth was -4.44% (active) in the test on SK-MEL-2 melanoma; 21.4% with EKVX NSCLC; 16.8% in the test on SN12C renal; -6.83% (active) in the test on UO-31 renal; 7.05% (active) in the test on TK-10 renal; 11.4% with ACHN renal. The growth is 43% in the test with CAKI-1 renal; 45.6% in the test on A498 renal; -11.7% (active) in the test on MOLT-4 leukemia; -56% (active) in the test with SR leukemia; -75.4% (active) with RPMI-8226 leukemia; 20.4% with OVCAR-8 ovarian. For the same molecule, the growth in the test on OVCAR-5 ovarian is 44.1%; with OVCAR-4 ovarian, 19%; in the test on SK-OV-3 ovarian, 40.7%; with IGROV1 ovarian, -36.6% (active); in the test with OVCAR-3 ovarian, 7.61% (active); in the test with HS 578T breast it was 3.64% (active). The growth with NCI/ADR-RES ovarian was 54.4%.
`COC1=CC(=O)C[C@@H](C)[C@]12Oc1c(Cl)c(OC)cc(OC)c1C2=O`: the growth in the test on SK-MEL-2 melanoma was 82.7%; with EKVX NSCLC it was 106%; in the test with SN12C renal, 96.5%; with UO-31 renal, 82.7%; with TK-10 renal, 96.3%; with ACHN renal it was 99.9%. The growth is 82.1% with CAKI-1 renal; 114% with A498 renal; 93.9% in the test with CCRF-CEM leukemia; 96.9% in the test on OVCAR-8 ovarian; 90.7% with OVCAR-5 ovarian; 99.2% with SK-OV-3 ovarian. For the same molecule, the growth in the test with IGROV1 ovarian is 89.2%; in the test on OVCAR-3 ovarian, 99.8%; in the test with HS 578T breast, 91.5%; in the test with NCI/ADR-RES ovarian, 75.5%.
Consider `Cc1ccc2nc(NC(=O)CSc3nc(-c4ccccc4)c(C#N)c(=O)n3Cc3ccccc3)sc2c1`, for which the growth in the test on SK-MEL-2 melanoma is 85.7%; in the test with EKVX NSCLC it was 90.2%; in the test with SN12C renal, 92%; in the test with UO-31 renal it was 67.4%; in the test with TK-10 renal, 119%; in the test with ACHN renal, 92.6%. Further, the growth in the test on CAKI-1 renal is 69%; in the test with A498 renal it was 85.7%; with MOLT-4 leukemia, 93.8%; in the test on SR leukemia, 44.5%; with RPMI-8226 leukemia, 67.8%; in the test on OVCAR-8 ovarian, 93%. Moreover, the growth in the test with OVCAR-5 ovarian was 108%; with OVCAR-4 ovarian, 92.8%; with SK-OV-3 ovarian, 82.1%; in the test with IGROV1 ovarian, 78%; in the test with OVCAR-3 ovarian it was 58.5%; with HS 578T breast, 78.2%. Further, the growth in the test on NCI/ADR-RES ovarian is 92.2%.
`N#CC1=C(/N=C/c2ccccc2)Oc2c(ccc3ccccc23)C1c1ccccc1` (centres undefined): the growth with SK-MEL-2 melanoma is 45.7%; with EKVX NSCLC, 34.6%; in the test with SN12C renal, 37.8%; in the test with UO-31 renal, 32%; in the test with TK-10 renal, 45.2%; in the test with ACHN renal, 34.3%. For the same molecule, the growth in the test with CAKI-1 renal was 24%; with A498 renal, 16.3%; in the test on MOLT-4 leukemia it was 19.8%; with SR leukemia it was 19.2%; in the test with RPMI-8226 leukemia, 11%; with OVCAR-8 ovarian, 12.5%. Further, the growth with OVCAR-5 ovarian is 28.8%; with OVCAR-4 ovarian, 62.7%; with SK-OV-3 ovarian, 23.8%; in the test on IGROV1 ovarian, 25.1%; with OVCAR-3 ovarian, -2.72% (active); with HS 578T breast it was 18.5%. Also, in the test on NCI/ADR-RES ovarian, the growth is 1.37% (active).
For the molecule `Fc1c[c-]c(-c2ccccn2)c(F)c1.[CH3-].[Pt+2].c1ccc(P(C[PH+](c2ccccc2)c2ccccc2)c2ccccc2)cc1`, the growth in the test with SK-MEL-2 melanoma is -39% (active); with EKVX NSCLC, -12% (active); with SN12C renal, -32.2% (active); in the test on UO-31 renal, -98.2% (active); in the test on TK-10 renal it was -30.5% (active); with ACHN renal it was -100% (active). Further, the growth is -73.8% (active) with CAKI-1 renal; -79.3% (active) in the test on A498 renal; 0% (active) in the test with MOLT-4 leukemia; 1.65% (active) with SR leukemia; -13.2% (active) in the test with RPMI-8226 leukemia; 7.36% (active) in the test on OVCAR-8 ovarian. For the same molecule, the growth in the test on OVCAR-5 ovarian was -34.5% (active); in the test on OVCAR-4 ovarian, -19.3% (active); in the test with SK-OV-3 ovarian it was 9.11% (active); with IGROV1 ovarian, -22.2% (active); with OVCAR-3 ovarian it was -74.9% (active); in the test with HS 578T breast, -5.48% (active). Also, the growth in the test with NCI/ADR-RES ovarian is 49.8%.
